Each structure is given as a SMILES string. Records with an inconclusive call do not appear. Entries that show only a call come without a potency. Activity calls are given as the source filed them. Calls come from the whole dose curve; as a rule, active = well fitted activation curve with a large enough effect; inconclusive = small, poorly fitted or top-dose-only effect; inactive = flat fitted curve, though single readings scatter. Square brackets hold non-standard residues; d marks the D form. Peptide text beside a SMILES is read from it. ξ: configuration not given here. ξLac(3-iPr) = CC(C)CC(O)C(=O)O; NMeV = CN[CH](C(=O)O)C(C)C; NMeA = CN[CH](C)C(=O)O; βAla = NCCC(=O)O

This passage reports Potency results from PubChem BioAssay AID720519 (National Center for Advancing Translational Sciences (NCATS), 2013).
Potency is the fitted concentration of half-maximal effect.

This assay is described as follows: qHTS for Inhibitors of Cell Surface uPA Generation: Confirmatory Assay for Cherry-picked Compounds. As to conditions: cell surface uPA activity generation, qHTS confirmation; series mostly up to 115 µM. The source says: The overall objective of this project is to perform a quantitative high throughput screen (qHTS) to identify novel compounds that inhibit the generation of cell surface urokinase activity. The urokinase plasminogen activator (uPA) is one of the two primary endogenous systems that mediate plasminogen activation into plasmin. Members of this system, including uPA and its receptor (uPAR), are overexpressed in several malignant tumors. This system plays a major role in adhesion, migration, invasion and metastasis of cancer cells. Small molecule inhibitors of the uPA system will serve as probes to understand the molecular mechanisms of the uPA cascade and better understanding the micro-environmental circumstances that facilitate the activation of plasminogen by uPA, and finally may provide novel candidate agents for anticancer drug therapy.
[…] […] Upon inhibition of the uPA activation cascade, the subsequent cell surface uPA activity-dependent translocation of LF into the cytoplasm is inhibited. ATP-Lite is used to measure intracellular ATP concentrations (measure cell viability) which remain increased if LF entry into the cytoplasm is inhibited. This validation assay was performed using a small set of cherry picked compounds. Activation of cell viability (increase in luminescence signal) due to inhibition of the cell surface uPA generation is the desired outcome of this assay.
NIH Chemical Genomics Center [NCGC]
NIH Molecular Libraries Probe Centers Network [MLPCN]
Assay Submitter (PI): Thomas Bugge, National Institute of Dental and Craniofacial Research, NIH
Cultured RAW 264.7 were dispensed into 1536-well clear bottom, white walled tissue culture plates at a density of 4000 cells/well and were incubated overnight (12-16 h) at 37 C in a 5% CO2 incubator. Serially diluted compounds (1:5 dilution) in 23 nl DMSO were added to cells (0.0024 uM to 3.83 uM final concentration). […] Compound and reagent-treated plates were incubated for 24 h at 37 C in a 5% CO2 incubator. Three microliter of PerkinElmer ATPlite was then added to each well and luminescence was detected using the PerkinElmer ViewLux plate reader for a 5 sec exposure.
(qHTS replaces the single test concentration by a dilution series.)
With `FC(F)(F)Oc1ccc(NC2=NCCCS2)cc1`, the Potency entry was “inactive”.

As for `COc1ccc(-c2nn(CCC#N)cc2C(=O)Nc2ccccc2)cc1OC`, the Potency result is “inactive”.

As to `O=C(c1ccc(F)c([N+](=O)[O-])c1)N1CC2CC(C1)c1cccc(=O)n1C2` (stereo unspecified), the Potency entry was “inactive”.

With `COCC(=O)N1Cc2ccccc2-n2nncc2C1`, the Potency entry was “inactive”.

With `c1cncc(C2CCCCN2)c1` (stereo unspecified), the Potency result is “inactive”.

In the case of `O=c1[nH]c(=O)n(-c2ccc(Cl)cc2)c(O)c1C=Nc1ccc(S(=O)(=O)Nc2nccs2)cc1`, the Potency entry was “inactive”.

Regarding `COc1ccc(-c2nn(CCC#N)cc2C(=O)Nc2cccc([N+](=O)[O-])c2)cc1OC`, the Potency entry is “inactive”.

Regarding `O=P1(NCCCl)OCCCN1CCCl` (stereo unspecified), the Potency result was “inactive”.

With `Cc1ccccc1O`, the Potency result was “inactive”.

Turning to `CCOc1ccc(CN2CCN(C(=O)Cc3ccccc3)CC2)cc1`, the Potency entry is “inactive”.

As to `COc1ccccc1N1CCN(Cc2ccc(SC)cc2)CC1`, the Potency entry is “inactive”.

Take `CCC(C)C1NC(=O)C2CCCN2C(=O)C(CC(C)C)OC(=O)CCNC(=O)C(C)N(C)C(=O)C(C(C)C)N(C)C1=O` (stereo unspecified) (cyclo([ξLac(3-iPr)]PI[NMeV][NMeA][βAla]); configuration not given here): the Potency is 3.69 µM (active).

In the case of `COc1ccccc1NC(=O)N1C[C@@H]2C[C@@H](C1)c1cccc(=O)n1C2`, the Potency result was “inactive”.

For the compound `Cc1ccc(-n2c(O)c(C=NCCN3CCNCC3)c(=O)[nH]c2=S)cc1`, the Potency result is “inactive”.

Regarding `COC(=O)C1=C(c2cccc(OC)c2OC)C[C@@H]2CC[C@H]1N2C(=O)NC1CC1`, the Potency entry is “inactive”.

For `CCOC(=O)c1ccc(N=Cc2c(O)n(-c3ccc(OC)cc3)c(=S)[nH]c2=O)cc1`, the Potency result was “inactive”.

As to `O=c1[nH]c(=O)n(CCc2ccccc2)c(O)c1C=NC1CC1`, the Potency result was “inactive”.

As for `CCCCCn1c(=O)c(C(=O)Nc2ccccn2)c(O)c2ccccc21`, the Potency entry is “inactive”.

As for `C[N+](C)(C)CCOC(=O)CBr`, the Potency entry was “inactive”.

Take `Cc1ncc(CN2CCCC(C(=O)c3cccc(OC(C)C)c3)C2)s1` (stereo unspecified): the Potency result was “inactive”.

In the case of `Cc1cc(C(=O)NP(=O)(N2CCOCC2)N2CCOCC2)c(C)n1C1CC1`, the Potency result is “inactive”.
